From PubChem BioAssay
The list is not random: actives were taken first. Their share in the collection is about 9.6%.
Lmaj promast – Leishmania major promastigote growth inhibition. Leishmania major promastigotes, resazurin fluorescence viability. inhibition, % at 10 µM. 9% of 200,000 active. AID 1063; in the data active = inhibition above about 50%;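 also: promastigotes grown with compound for 44 hours at 28 °C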
Insulin prom inh – TRM-6 insulin promoter activity inhibition. TRM-6 cells (human fetal islet line), insulin promoter-eGFP reporter, imaging; reporter expression induced with tamoxifen. inhibition, % at 2 µM. 0.9% of 130,000 active;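 active = inhibition above the mean plus 3 SD, with well images judged a real hit on visual review, cut at about 60% in these data, passing the limit was not always enough; inconclusive = inhibition over the cutoff but images rejected on review; inactive = inhibition not above the cutoff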
Autophagy HCS – modulators of autophagy | MEF GFP-LC3 puncta imaging; test concentration mostly 10 µM | calls only at 10 µM (by protocol) | 0.98% of 190,000 active | AID 463193;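 active = percentage of spot-positive cells more than 3 SD above its plate mean, without a fluorescence outlier flag or 80% toxicity; inconclusive = no clear call, values can overlap the other calls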;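 also: spot-positive cell cutoff set from DMSO-treated cells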
Ins promoter up – MIN6 insulin promoter up-regulation | MIN6 insulin promoter-GFP reporter, high-content imaging; active compounds read high | z-score at 5 µM | 0.3% of 190,000 active | AID 1625;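 active = z-score above 3 at 5 µM with at least 500 cells counted in the well; inconclusive = wells under 500 cells, flagged as cytotoxic or low count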
HCT116 PTEN-null – growth suppressors of cells with PTEN tumor suppressor deletion; HCT116 PTEN-null viability, CellTiter-Glo, 60 h; active compounds read low; 1.2% of 140,000 active; viability, % at 10 µM;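 active = viability at or below a set limit, 4 SD under the median of all tested compounds, cut at about 3.7% in these data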;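 also: PTEN knockout HCT116 line with beta catenin targeted HCT116 as companion control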
bCat KO growth – beta-catenin-lacking colon tumor cell growth suppression | viability, % at 10 µM | AID 818 | 1.5% of 140,000 active | HCT116 beta-catenin knockout viability, CellTiter-Glo, 60 h; active compounds read low;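 active = viability at or under a set limit, the compound median less 4 SD, cut at about 6% in these data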;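 also: 0% = Hyamine 1622 control at 20 µM and 100% = untreated cell control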
Numbers without * were called inactive; i = inactive; ? = inconclusive; . = no result given; + = active, no number.

SMILES	Lmaj promast	Insulin prom inh	Autophagy HCS	Ins promoter up	HCT116 PTEN-null	bCat KO growth
CC(=O)n1cc([C@H]2C=C(C(=O)Nc3ccccc3)O[C@@H](OCCCCO)C2)c2ccccc21	53.7*	.	i	-0.51	.	.
O=C(Nc1cc2nn(-c3ccccc3)nc2cc1Cl)c1ccco1	-5.8	-27.3	i	0.48	3.4*	1.7*
Cc1cc(C)c2c(N)c(C(=O)c3ccccc3)oc2n1	5.2	41.4	i	0.22	90.4	90.3
O=C(Nc1nsc(-c2ccccc2)n1)c1ccc(F)cc1	34.0	15.0	i	.	.	.
CC(C)c1ccccc1NC(=S)NC(C)c1ccccc1 (centres undefined)	97.4*	-11.1	i	-1.14	50.0	51.4
O=C(Cc1ccccc1)Nc1ccc(Br)c(Cl)c1	5.1	15.6	i	0.77	95.4	80.9
CCn1c(NCc2ccco2)nc2ccccc21	0.3	27.8	i	-0.98	.	.
COc1ccc(CCC(=O)N2CCCSC2=Nc2ccc(C(C)=O)cc2)cc1	97.8*	.	i	1.72	85.5	91.7
COC(=O)c1sccc1Oc1ccc(F)cc1[N+](=O)[O-]	0.4	5.6	i	.	110.5	91.9
CCc1nnc(N/N=C/c2ccc(N3CCC(C)CC3)c([N+](=O)[O-])c2)n1N	72.9*	-42.9	i	0.45	79.7	75.2
COC(=O)c1ccc(CSc2nc3ccc(C)cc3[nH]2)o1	87.1*	.	i	-1.39	83.3	79.3
COC(=O)Cn1c(C)c(C#N)c2ccccc21	-1.5	46.1	i	0.84	98.0	88.6
CCOc1ccccc1Nc1nc(-c2sc(NC(=O)c3ccco3)nc2C)cs1	99.4*	-24.4	i	-1.13	55.6	54.7
CCCCn1nnc(NC(=O)c2ccc(-c3cccc(Cl)c3)o2)n1	50.9*	0.0	i	.	100.7	102.0
O=C(CN1C(=O)C2CCCCC2C1=O)N1CCN(c2ccccc2)CC1 (centres undefined)	-2.4	.	i	-0.16	.	.
COc1ccc(/C=C/C(=O)c2ccc3c4c(cccc24)CC3)cc1OC	59.6*	16.0	i	-0.13	15.6	13.6
O=C(NC1=NCCS1)c1ccc(Br)s1	-3.4	50.0	i	0.6	87.8	87.4
Cc1nc2cc(N3CCCCC3)c(NC(=O)c3ccncc3)cc2c(=O)n1Cc1ccc(Cl)cc1	11.3	.	+	.	1.1*	1.2*
Cc1ccc(C(NC(=O)NC(C)c2ccccc2)C(Cl)(Cl)Cl)cc1F (centres undefined)	30.0	.	i	0.64	3.4*	6.1*
CCOC(=O)C1=C(C)Nc2ccccc2N=C1NC(=O)Cc1ccc(Cl)c(Cl)c1	-4.0	-190.5	i	-0.1	.	.
COc1ccc(-c2nc(C)ncc2-c2csc(C)n2)c(O)c1	7.1	-25.0	i	-0.09	100.1	92.3
C=CCN1C(=O)S/C(=C\c2ccc(N3CCOCC3)cc2C)C1=O	1.7	10.7	+	0.61	86.3	86.0
CC(C)N1CCc2c(sc(NC(=O)CCc3ccccc3)c2C(N)=O)C1	0.4	-66.7	i	-0.22	.	.
O=C(c1cnsn1)N1CCC(CO)(Cc2ccc(Cl)cc2)CC1	-2.5	.	i	0.19	.	.
CC(Oc1cccc(Cl)c1)C(=O)Nc1ccncc1 (centres undefined)	-2.4	.	i	0.21	.	.
SMILES	Lmaj promast	Insulin prom inh	Autophagy HCS	Ins promoter up	HCT116 PTEN-null	bCat KO growth
CC1=CC(C)(C)Nc2ccc(OC(=O)CN3C(=O)c4cccc5cccc(c45)C3=O)cc21	95.0*	.	i	-0.19	18.0	14.8
Cn1c(=O)c(C(=O)COc2ccc(F)cc2Cl)c(N)n(Cc2ccccc2)c1=O	56.0*	-45.5	i	-0.66	.	.
CCC(C)[C@H](NC(=O)NC1CCN(Cc2ccccc2)CC1)C(=O)OC (some centres undefined)	69.7*	2.9	i	0.11	109.2	96.4
COc1ccc(OCC(=O)Nc2ccc(NC(=O)c3cccs3)c(OC)c2)cc1	2.4	.	i	0.07	.	.
CC/C(=C/c1sc2ccccc2[n+]1CC)SC	91.5*	0.0	i	-0.58	78.3	79.1
COc1ccc(-c2ccnc3c(C#N)cnn23)cc1	11.6	9.1	i	1.1	.	.
O=C(CCl)NC(=O)NC12CC3CC(CC(C3)C1)C2	100.5*	58.1	i	.	19.9	16.9
Cc1c(C2=CCN(S(=O)(=O)c3ccc(Br)cc3)CC2)c2ccccc2n1C	63.6*	-61.1	i	1.28	72.2	78.0
CC(C)c1ccccc1-n1c(SCc2cc(=O)oc3ccc4ccccc4c23)nnc1-c1cccnc1	54.3*	.	i	0.16	59.7	66.8
Cc1cc(SCC(=O)N/N=C/c2ccc(O)c(O)c2)c(C)cc1Br	71.7*	0.0	i	.	89.9	80.7
OCCN(CCO)CC(O)COc1ccc(C23CC4CC(CC(C4)C2)C3)cc1 (centres undefined)	100.3*	20.6	i	-0.14	5.9	12.0
O=C(c1ccc2c(c1)OCCO2)N(c1ccccn1)C1CCCCC1	-4.2	12.9	i	-0.95	93.7	91.1
Cc1cc(S(=O)(=O)NC2CCN(Cc3ccccc3)CC2)c(C)cc1Cl	.	.	.	-0.34	.	.
COc1ccc(NC(=O)c2sc3nc(-c4cccnc4)ccc3c2N)cc1	.	.	.	6.04*	.	.
COC(=O)c1ccccc1NC(=O)c1ccc(-c2ccccc2F)o1	-1.6	-6.8	i	-0.91	76.3	85.5
O=C(O)CCN1c2ccccc2Sc2ccccc21	.	.	.	-0.01	.	.
COc1ccc2sc(/C=C/c3ccccc3O)[n+](C)c2c1	92.4*	-50.0	i	0.28	.	.
C#CC(=O)N(c1ccc(OC)cc1OC)C(C(=O)NC1CCCC1)c1cccs1 (centres undefined)	94.2*	-387.8	i	?	.	.
O=C(Nc1ccc2nsnc2c1)C1CC1	-9.0	14.3	i	.	.	.
COc1ccccc1-c1c(C)oc2cc(OCC(=O)OCc3ccccc3)ccc2c1=O	87.1*	0.0	i	0.12	104.2	93.5
CCN(CC)S(=O)(=O)c1ccc(C(=O)Nc2nnc(COC)o2)cc1	-7.3	.	i	-0.09	.	.
O=C(CSc1ccccn1)Nc1ccc(Br)cn1	-4.5	-6.2	i	.	85.1	98.2
CCCCSC(=S)NC1CCS(=O)(=O)C1 (centres undefined)	95.2*	-7.4	i	-0.05	69.6	75.7
COc1ccc(C(=O)Nc2nnc(-c3cccs3)s2)cc1	-1.8	2.7	+	0.41	29.3	24.5
COc1ccc2[nH]c3c(NCCC4=CCCCC4)ncnc3c2c1	99.8*	65.0*	i	.	.	.
Cc1ccc(NC(=O)COC(=O)c2cccc3c(=O)c(C)c(-c4ccccc4)oc23)cc1	65.9*	37.8	i	0.84	96.5	111.1
Cn1c(=N)n(CC(=O)O)c2ccccc21	-4.1	0.0	i	0.2	103.1	94.2
COc1cccc(/C=N/NC(=O)c2cc(C34CC5CC(CC(C5)C3)C4)[nH]n2)c1	88.9*	-3.9	i	0.72	105.8	92.6
